Test results from PubChem BioAssay (Tox21).
Results filed as inconclusive are left out. Active and inactive are the calls of the source. Unless noted, calls come from the whole dose curve; as a rule, active = well fitted curve in the direction sought with a large enough effect in the repeat runs; inconclusive = weak or mixed curves; inactive = no such curve, though single readings can be large; an effect the other way counts as inactive or inconclusive.

Key:
[1] = qHTS assay to identify small molecule antagonists of the glucocorticoid receptor (GR) signaling pathway - cell viability counter screen (AID 720693); conditions: GR-bla HeLa viability, CellTiter-Glo luminescence, 18 h, with 5 nM dexamethasone present; series mostly up to 58.5 µM; note: nearly all actives have a fitted effect of over 55% in size; note: potency is the fitted concentration of half-maximal effect
[2] = qHTS assay for identifying genotoxic compounds that show differential cytotoxicity against isogenic chicken DT40 cell lines with known DNA damage response pathways - Rev3 mutant cell line (AID 743014); conditions: chicken DT40 Rev3-/- viability, CellTiter-Glo, 40 h; series mostly up to 68.4 µM; note: nearly all actives have a fitted effect of over 55% in size; note: potency is the fitted concentration of half-maximal effect
[3] = qHTS assay for identifying genotoxic compounds that show differential cytotoxicity against isogenic chicken DT40 cell lines with known DNA damage response pathways - Rad54/Ku70 mutant cell line (AID 743015); conditions: DT40 Rad54/Ku70 mutant viability, CellTiter-Glo, 40 h; series mostly up to 66.8 µM; note: nearly all actives have a fitted effect of over 60% in size; note: potency is the fitted concentration of half-maximal effect
[4] = qHTS assay to identify small molecule antagonists of the androgen receptor (AR) signaling pathway - cell viability counter screen (AID 743033; note: nearly all actives have a fitted effect of over 45% in size; note: potency is the fitted concentration of half-maximal effect); conditions: AR-bla HEK293 viability, CellTiter-Glo luminescence, 16 h; series mostly up to 58.5 µM
[5] = qHTS assay to identify small molecule antagonists of the androgen receptor (AR) signaling pathway using the MDA cell line - cell viability counter screen (AID 743041; note: nearly all actives have a fitted effect of over 45% in size); conditions: MDA-kb2 viability, CellTiter-Fluor, 16 h, cells co-treated with R1881 androgen agonist; series mostly up to 70.3 µM
Outline: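 R1881-driven MDA-kb2 AR-luc cells, 3,000/well, were dosed with library compounds for 16 h; cell health came from CellTiter-Fluor fluorescence in the reporter wells.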

[6] = target: Androgen receptor (Homo sapiens) (UniProt P10275); assay: qHTS assay to identify small molecule antagonists of the androgen receptor (AR) signaling pathway (AID 743035; active = well fitted inhibition curve with a large enough effect in the signal ratio in the repeat runs, not every such curve was filed as active; the % refers to the signal ratio; note: potency is the fitted concentration of half-maximal effect); conditions: HEK293 AR-UAS-bla, R1881-stimulated, beta-lactamase FRET, 16 h; series mostly up to 58.5 µM
Androgen receptor (Homo sapiens), sequence (P10275 whole entry, looked up): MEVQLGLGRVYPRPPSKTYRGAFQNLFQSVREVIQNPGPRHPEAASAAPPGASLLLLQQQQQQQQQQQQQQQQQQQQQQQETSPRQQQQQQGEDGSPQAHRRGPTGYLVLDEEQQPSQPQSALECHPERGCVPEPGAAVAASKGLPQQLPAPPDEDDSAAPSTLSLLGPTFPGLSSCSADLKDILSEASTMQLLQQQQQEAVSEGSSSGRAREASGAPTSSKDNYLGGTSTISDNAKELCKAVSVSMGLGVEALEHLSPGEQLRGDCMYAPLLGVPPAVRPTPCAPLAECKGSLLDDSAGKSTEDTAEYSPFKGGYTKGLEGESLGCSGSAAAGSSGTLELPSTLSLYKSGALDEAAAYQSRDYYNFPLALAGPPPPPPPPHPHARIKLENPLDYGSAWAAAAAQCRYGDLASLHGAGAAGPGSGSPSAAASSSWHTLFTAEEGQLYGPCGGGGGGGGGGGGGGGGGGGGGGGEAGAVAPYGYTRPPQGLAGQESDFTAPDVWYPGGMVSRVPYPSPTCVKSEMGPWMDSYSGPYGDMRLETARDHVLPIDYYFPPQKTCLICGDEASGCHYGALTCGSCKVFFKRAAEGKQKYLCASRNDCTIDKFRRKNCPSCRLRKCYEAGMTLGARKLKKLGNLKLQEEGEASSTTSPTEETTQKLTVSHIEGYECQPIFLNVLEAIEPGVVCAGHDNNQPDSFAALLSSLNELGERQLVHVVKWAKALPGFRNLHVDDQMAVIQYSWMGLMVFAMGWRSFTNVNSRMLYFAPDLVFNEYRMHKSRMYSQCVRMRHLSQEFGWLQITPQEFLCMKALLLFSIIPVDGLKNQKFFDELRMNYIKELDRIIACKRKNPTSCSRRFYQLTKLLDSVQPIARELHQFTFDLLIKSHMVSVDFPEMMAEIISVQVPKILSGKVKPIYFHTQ
Outline: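 Beta-lactamase FRET read (2 h RT incubation with LiveBLAzer B/G) following 16 h of compound plus R1881 treatment of AR-UAS-bla HEK293 cells, which had been pre-incubated 4 h at 37C.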

[7] = target: Androgen receptor (Homo sapiens) (UniProt P10275); assay: qHTS assay to identify small molecule agonists of the androgen receptor (AR) signaling pathway (AID 743036; active = well fitted activation curve with a large enough effect in the signal ratio in the repeat runs, with a control signal flat, not every such curve was filed as active; the % refers to the signal ratio); conditions: HEK293 AR-UAS-bla GripTite, beta-lactamase FRET ratio, 16 h; series mostly up to 62.4 µM
Outline: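 Cell-based FRET reporter assay: HEK293 line with a UAS-beta-lactamase construct, compounds added in DMSO, 16 h exposure at 37C, then 2 h substrate step at room temperature and fluorescence intensity read.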

[8] = target: Androgen receptor (Homo sapiens) (UniProt P10275); assay: qHTS assay to identify small molecule agonists of the androgen receptor (AR) signaling pathway using the MDA cell line (AID 743040; note: nearly all actives have a fitted effect of over 20% in size); conditions: MDA-kb2 AR-luc cells, MMTV luciferase, 16 h; series mostly up to 70.3 µM
Outline: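 After a 5 h incubation at 37C and 0% CO2, MDA-kb2 reporter cells were dosed with compounds in DMSO and kept 16 h under the same conditions. Luciferase activity was then read as luminescence with ONE-Glo.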

[9] = target: Androgen receptor (Homo sapiens) (UniProt P10275); assay: qHTS assay to identify small molecule antagonists of the androgen receptor (AR) signaling pathway using the MDA cell line (AID 743042; note: nearly all actives have a fitted effect of over 55% in size); conditions: MDA-kb2 AR-luc, MMTV luciferase, R1881 antagonist, 16 h; series mostly up to 70.3 µM
Outline: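 Antagonist mode: compounds plus R1881 agonist added to MDA-kb2 AR-luc cells, incubated 16 h at 37C. Luciferase reporter luminescence quantified, with multiplexed CellTiter-Fluor readout for cell viability.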

Measured: Potency

COc1ccc(CCN(C)CCCN2CCc3cc(OC)c(OC)cc3CC2=O)cc1OC
inactive: [1] | [2] | [3] | [4] | [5]

CC(C)(C(=O)c1cccnc1)c1cccnc1
inactive: [1] | [2] | [3] | [4] | [5]

COc1cc(C(C)=O)ccc1OCCCN1CCC(c2noc3cc(F)ccc23)CC1
inactive: [1] | [4] | [5]
active: [2] 18.8 µM | [3] 16.8 µM

COc1ccc(-c2cc(C(F)F)nn2-c2ccc(S(N)(=O)=O)cc2)cc1F
inactive: [1] | [2] | [3] | [4] | [5]

CCN(CC)c1ccc(C(=C2C=CC(=[N+](CC)CC)C=C2)c2ccc(S(=O)(=O)O)cc2S(=O)(=O)[O-])cc1
active: [1] 21.9 µM | [4] 21.9 µM
inactive: all other assays above

Nc1c(Cl)cc(Cl)cc1[N+](=O)[O-]
inactive: [6]

COC(=O)C1=C(C)NC(C)=C(C(=O)OC(C)(C)CN(C)CCC(c2ccccc2)c2ccccc2)C1c1cccc([N+](=O)[O-])c1 (stereo unspecified)
active: [6] 23.9 µM
